Active and inactive are the calls of the source. Unless noted, how the calls were made is not given here.
Assays:
[1] = A549 cell viability effects, profiling panel, calcein-AM fluorescence, 48 h, basal (AID 1162); conditions: higher = more signal; further: test concentration not given here
[2] = adipocyte viability effects, profiling panel, cell-based, 3T3-L1 adipocytes, calcein-AM fluorescence, 48 h, basal (AID 1163); conditions: 3T3-L1 adipocytes viability, higher = more signal; further: test concentration not given here
[3] = HepG2 cell viability effects, profiling panel, calcein-AM fluorescence, 48 h, basal (AID 1164); conditions: higher = more signal; further: test concentration not given here
[4] = MM1S cell viability effects, profiling panel, calcein-AM fluorescence, 48 h, basal (AID 1165); conditions: higher = more signal;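 further: viability of MM1S multiple myeloma cells under basal unstimulated conditions; test concentration not given here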
[5] = basal RPMI8226 viability, no added stimulus, profiling panel, cell-based, calcein-AM fluorescence, 48 h, PK04 Diversity Set (AID 1166); conditions: RPMI8226 myeloma viability, higher = more signal;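 further: cells grown under basal conditions without added stimulus; test concentration not given here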
[6] = basal HepG2 mitochondrial membrane potential changes, profiling panel, cell-based, JC-1 fluorescence, 24 h, 100 nL compound (AID 1167); conditions: higher = more signal; further: test concentration not given here
[7] = basal 3T3-L1 adipocyte mitochondrial potential changes, profiling panel, cell-based, JC-1 fluorescence, 3T3-L1 adipocytes, 24 h, 100 nL compound (AID 1168); conditions: JC-1 mitochondrial fluorescence, higher = more signal, called active from +8 up or from −8 down; further: test concentration not given here
[8] = basal RPMI8226 mitochondrial membrane potential changes, profiling panel, cell-based, JC-1 fluorescence, 24 h, 100 nL compound (AID 1169); conditions: RPMI8226 myeloma, JC-1 mitochondrial potential fluorescence, higher = more signal; further: test concentration not given here
[9] = basal MM1S mitochondrial membrane potential changes, profiling panel, cell-based, JC-1 fluorescence, 24 h, 100 nL compound (AID 1170); conditions: higher = more signal; further: test concentration not given here
[10] = A549 lung cancer cell viability effects, profiling panel, resazurin fluorescence, 24 h, PK04 Diversity Set (AID 1171); conditions: higher = more signal, called active from +8 up or from −8 down; further: test concentration not given here
[11] = HepG2 liver cancer cell viability effects, profiling panel, resazurin fluorescence, 24 h, PK04 Diversity Set (AID 1172); conditions: higher = more signal; further: test concentration not given here
[12] = basal S. cerevisiae growth modulation, no modifier, primary screen, OD600, strain BY4716, 24 h, basal condition (AID 1173); conditions: OD600, 24 h, higher = more signal, called active from +8 up or from −8 down
[13] = MM1S myeloma cell viability, profiling panel, resazurin fluorescence, basal, 24 h, PK04 Diversity Set (AID 1174); conditions: higher = more signal, called active from +8 up or from −8 down;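 further: MM1S multiple myeloma cell line; test concentration not given here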
[14] = molecular target: Dihydroorotate dehydrogenase (quinone), mitochondrial (Plasmodium falciparum (isolate 3D7)) (UniProt Q08210); experiment: PfDHODH enzyme inhibitors, primary screen, biochemical, C-terminal His tag, absorbance 600 nm (AID 1175); conditions: DCIP absorbance 600 nm, higher = more signal, called active from +8 up or from −8 down;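 further: recombinant parasite enzyme with a five histidine tag at its C terminus; test concentration not given here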
[15] = P. aeruginosa biofilm formation inhibitors, primary screen, strain PAO1, LB-PBS medium, absorbance 600 nm (AID 1176); further: test concentration not given here; conditions: P. aeruginosa PAO1 growth/biofilm, A600, 12 h; higher = more signal
[16] = S. cerevisiae RM11-1a growth modifiers, primary screen, strain RM11-1a, OD600, basal, 24 h (AID 1177); conditions: OD600, 24 h, higher = more signal, called active from +8 up or from −8 down;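 further: cultures grown under basal conditions with no added stressor; test concentration not given here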
[17] = E. coli acrAB mutant growth effects, primary screen, E. coli filamentation inducers, strain DRC39, OD650, 24 h (AID 1178); conditions: higher = more signal, called active from +8 up or from −8 down;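 further: growth measured as culture turbidity by optical density at 650 nm; test concentration not given here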
[18] = E. coli acrAB mutant growth effects, primary screen, E. coli filamentation inducers, strain DRC39, OD650, 48 h (AID 1179);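 further: screen aims at cell division blockers that make cells filament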; conditions: E. coli DRC39 delta-acrAB growth, higher = more signal, called active from +8 up or from −8 down
[19] = RPMI8226 myeloma cell viability, profiling panel, resazurin fluorescence, basal, 24 h, PK04 Diversity Set (AID 1180); conditions: higher = more signal;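 further: RPMI8826 multiple myeloma cell line at 5000 cells per well; test concentration not given here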
[20] = molecular target: E3 ubiquitin-protein ligase XIAP (Homo sapiens) (UniProt P98170); experiment: XIAP binders, primary screen, biophysical, small-molecule microarray, fluorescence 635 nm (AID 1181); conditions: small-molecule microarray binding, higher = more signal;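 further: score merges 667 nm emission and signal to noise over triplicate slides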
E3 ubiquitin-protein ligase XIAP (Homo sapiens), sequence (P98170 whole entry, looked up): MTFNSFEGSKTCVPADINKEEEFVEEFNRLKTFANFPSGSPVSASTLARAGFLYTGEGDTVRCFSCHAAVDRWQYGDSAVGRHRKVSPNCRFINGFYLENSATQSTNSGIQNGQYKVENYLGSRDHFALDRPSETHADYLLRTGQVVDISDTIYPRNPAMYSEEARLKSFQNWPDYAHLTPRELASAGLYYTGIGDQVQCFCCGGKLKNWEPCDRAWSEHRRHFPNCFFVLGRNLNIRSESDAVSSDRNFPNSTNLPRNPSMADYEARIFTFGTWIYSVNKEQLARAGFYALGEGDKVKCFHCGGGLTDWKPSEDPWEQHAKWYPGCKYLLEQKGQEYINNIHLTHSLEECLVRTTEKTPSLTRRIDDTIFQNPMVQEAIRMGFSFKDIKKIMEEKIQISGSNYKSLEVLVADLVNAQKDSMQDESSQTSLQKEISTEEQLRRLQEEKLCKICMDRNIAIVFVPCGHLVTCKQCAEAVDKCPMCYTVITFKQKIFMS

Dihydroorotate dehydrogenase (quinone), mitochondrial (Plasmodium falciparum (isolate 3D7)), sequence (Q08210 whole entry, looked up): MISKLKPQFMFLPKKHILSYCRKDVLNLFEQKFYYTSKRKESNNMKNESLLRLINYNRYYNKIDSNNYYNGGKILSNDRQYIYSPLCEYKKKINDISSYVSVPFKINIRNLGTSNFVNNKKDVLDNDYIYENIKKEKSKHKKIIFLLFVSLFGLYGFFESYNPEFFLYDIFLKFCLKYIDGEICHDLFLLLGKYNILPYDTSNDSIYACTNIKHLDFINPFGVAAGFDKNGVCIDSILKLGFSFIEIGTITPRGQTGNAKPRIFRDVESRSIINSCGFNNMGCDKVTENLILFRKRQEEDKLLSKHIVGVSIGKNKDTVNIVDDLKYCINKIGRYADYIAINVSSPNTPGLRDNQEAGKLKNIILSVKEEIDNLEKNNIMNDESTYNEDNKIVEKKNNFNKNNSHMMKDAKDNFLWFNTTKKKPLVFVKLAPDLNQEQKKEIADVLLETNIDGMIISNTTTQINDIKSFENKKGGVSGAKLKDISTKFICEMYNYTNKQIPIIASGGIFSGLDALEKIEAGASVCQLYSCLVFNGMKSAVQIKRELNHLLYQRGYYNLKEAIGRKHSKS

SMILES | z-score [1] | z-score [2] | z-score [3] | z-score [4] | z-score [5] | z-score [6] | z-score [7] | z-score [8] | z-score [9] | z-score [10] | z-score [11] | z-score [12] | z-score [13] | composite z-score [14] | z-score [15] | z-score [16] | z-score [17] | z-score [18] | z-score [19] | composite z-score [20]
C#CCN(C/C=C/c1ccccc1)[C@H](CO)c1ccccc1 | -1.94 | -0.27 | -1.76 | -2.02 | -1.96 | -2.74 | -0.471 (inactive) | -0.746 | 0.0614 | -0.96 (inactive) | -0.832 | -16.9 (active) | -1.19 (inactive) | 0.716 (inactive) | -0.128 (inactive) | -1.31 (inactive) | -0.338 (inactive) | -1.7 (inactive) | -1.45 | -0.167
COC(=O)[C@@]1(Cc2ccc(OC)cc2)[C@H]2c3cc(C(=O)N(C)C)n(Cc4ccc(C(F)(F)F)nc4)c3C[C@H]2CN1C(=O)c1ccccc1 | 0.212 | -0.624 | 0.106 | -0.589 | -0.782 | 0.117 | -0.29 (inactive) | 0.0192 | -1.03 | 0.248 (inactive) | 0.133 | 0.794 (inactive) | -0.312 (inactive) | -0.224 (inactive) | -0.0019 (inactive) | 0.44 (inactive) | -0.22 (inactive) | -0.18 (inactive) | 0.27 | 0.333
COC(=O)C(CC#Cc1ccc2c(c1)[C@]1(C(=O)N2)[C@H](c2ccccc2OCCO)N2[C@H](c3ccccc3)[C@H](c3ccccc3)OC(=O)[C@H]2[C@@H]1C(=O)O)C(=O)OC | 1.45 | 0.0879 | 1.38 | -2.37 | -2.41 | 1.11 | -0.847 (inactive) | -0.214 | -0.197 | 0.917 (inactive) | 0.622 | -0.502 (inactive) | 1.39 (inactive) | -5.13 (inactive) | 1.96 (inactive) | 2.98 (inactive) | 0.84 (inactive) | 0.905 (inactive) | -0.259 | 0.0533
COCCCNC(=O)[C@@]1(Cc2ccccc2CN=[N+]=[N-])N=C(c2ccc(OCCCO)cc2)O[C@H]1c1ccccc1CN=[N+]=[N-] | -0.768 | 1.56 | -0.983 | -2.88 | -3.94 | 1.57 | 2.31 (inactive) | -1.2 | -2.64 | -1.2 (inactive) | 0.122 | -1.03 (inactive) | -1.92 (inactive) | 1.06 (inactive) | 0.218 (inactive) | -0.016 (inactive) | 2.15 (inactive) | 0.707 (inactive) | -4.14 | 0.244
COCC(=C=CC[C@H](O)c1cccc(OCCO)c1)CCO | -0.243 | -0.214 | -0.909 | 0.269 | 0.256 | -0.206 | 0.244 (inactive) | -0.574 | -0.451 | 0.614 (inactive) | 0.72 | 0.161 (inactive) | 0.491 (inactive) | -0.326 (inactive) | 0.154 (inactive) | 0.896 (inactive) | 0.128 (inactive) | 0.398 (inactive) | 0.557 | 0.0153
COC(=O)[C@@]1(Cc2ccc(OC)cc2)[C@H]2c3cc(C(=O)N4CCCC4)n(CCSCCO)c3C[C@H]2CN1C(=O)c1ccccc1 | -0.35 | 0.319 | -0.814 | -2.68 | -0.804 | 1.5 | -1.29 (inactive) | -0.689 | 0.168 | 1.57 (inactive) | 0.353 | 1.6 (inactive) | 0.129 (inactive) | -0.0408 (inactive) | 0.923 (inactive) | 1.47 (inactive) | -1.18 (inactive) | -0.739 (inactive) | -1.3 | 0.187
O=C1OCCC=C[C@H]2OC34C=CCN(Cn5nnc6ccccc65)C(=O)[C@H]3N(CCO)C(=O)[C@@H]4C12 (stereo not given in full) | -0.679 | 0.432 | -0.556 | 0.897 | -1.08 | -0.298 | 0.756 (inactive) | 0.42 | -0.0431 | 0.293 (inactive) | 1.02 | 0.202 (inactive) | 0.542 (inactive) | -1.15 (inactive) | 0.152 (inactive) | -0.18 (inactive) | -0.0287 (inactive) | -0.249 (inactive) | 0.0841 | -0.146
Cc1ccc(S[C@]2(C(=O)O)CC(=O)N(Cc3ccccc3C(F)(F)F)[C@@H]2c2ccc(CO)cc2I)cc1 | 0.0342 | -0.217 | -0.742 | -3.22 | -1.5 | -1.06 | -0.438 (inactive) | -0.275 | -1.48 | 0.834 (inactive) | 0.484 | -5.47 (inactive) | -2.29 (inactive) | -0.358 (inactive) | 0.304 (inactive) | -1.22 (inactive) | 0.0985 (inactive) | -0.367 (inactive) | -1.78 | -0.0076
O=C1[C@H]2C=C(I)[C@H](C[C@@H]2OCCCCO)[C@@]12CO2 | -0.292 | -0.393 | -0.66 | -0.739 | -0.954 | -1.71 | -0.431 (inactive) | -1.13 | -0.509 | 0.109 (inactive) | 0.187 | -1.19 (inactive) | -0.536 (inactive) | -0.543 (inactive) | 0.13 (inactive) | -0.192 (inactive) | -0.682 (inactive) | -0.405 (inactive) | -0.304 | -0.0448
